# BRCA1 expr up – BRCA1 expression activation; Potency, µM (highest dose often 46.1 µM), without a hit: at the top dose activation, hits mostly activators; 380,000 compounds, 1.1% hits; AID 624202; MCF7-BRCA1-FFLuc reporter, luminescence, 48 h; response scale: scaled: vehicle 0%, 10 µM genistein 100%; further: nearly all actives have a fitted effect of over 80% in size
#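 MCF7-BRCA1-FFLuc cells, 2000/well in phenol-red-free MEM, attached 2 h then treated 48 h at 37 C. Luciferase luminescence read 15 min after reagent; normalized to genistein maximum activation (10microM) and DMSO, concentration-response fitted.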
# GLP1R ag – agonists of human GLP-1 receptor | HEK293 GLP-1R CRE-luciferase, luminescence, 4-6 h; cells express a hypersensitive GLP-1R form | Potency, µM (series often up to 45.6 µM), without a hit: at the highest dose activation, actives largely listed as activators | 380,000 compounds, 0.007% hits | AID 624172; further: % of control where 0% means no effect
# Target sequence (P43220 whole entry, looked up): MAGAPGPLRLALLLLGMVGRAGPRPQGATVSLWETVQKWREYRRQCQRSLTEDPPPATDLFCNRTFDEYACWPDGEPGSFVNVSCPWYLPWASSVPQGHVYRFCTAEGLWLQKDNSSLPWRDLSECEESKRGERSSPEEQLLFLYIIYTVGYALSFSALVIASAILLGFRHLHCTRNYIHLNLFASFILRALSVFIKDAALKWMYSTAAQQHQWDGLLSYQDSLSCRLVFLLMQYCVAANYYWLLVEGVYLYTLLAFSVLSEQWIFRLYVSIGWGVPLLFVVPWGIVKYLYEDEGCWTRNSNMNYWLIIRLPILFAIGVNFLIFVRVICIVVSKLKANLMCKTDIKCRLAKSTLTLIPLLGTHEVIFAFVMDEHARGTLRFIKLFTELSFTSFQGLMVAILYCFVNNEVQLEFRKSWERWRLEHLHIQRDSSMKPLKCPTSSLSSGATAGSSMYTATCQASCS
# Mito fusion act – mitochondrial division inhibition or fusion activation | S. cerevisiae fusion-defective mutant growth rescue, CellTiterGlo 48 h | Potency, µM (top dose mostly 46.1 µM), inactives show at the top dose growth rescue (activation), most hits filed as activators | 320,000 compounds, 0.23% hits; further: % of control where 0% means no effect; nearly all actives have a fitted effect of over 45% in size
#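 Yeast fusion mutant, YPEG (non-fermentable carbon), compound, 48 h at 37C non-permissive; CellTiterGlo added, 10 min RT, luminescence read. Rescued growth = division inhibition.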
# GLP1R inv ag – acts as inverse agonist at human GLP-1 receptor | AID 624417 | 410,000 compounds, 1.6% hits | Potency, µM (titrated, usually from 38.3 µM), without a hit: top-dose activity change, negative = inhibition, most hits filed as inhibitors | HEK293 GLP-1R CRE-luciferase, luminescence, 24 h; GLP-1R form is constitutively active | P43220; further: on the % scale 0 is the no-effect control and ±100 the full control effect; nearly all actives have a fitted effect of over 55% in size
#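 Luminescence readout: a drop in cAMP-driven luciferase signal flags inverse agonism at a constitutively active GLP-1R stably expressed in HEK293. Compound exposure lasted 24 hr at 37 deg C, 5% CO2.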
# HEK293 tox – cytotoxicity counter-screen for GLP-1 receptor inverse agonists | HEK293 cAMP-luciferase reporter cells, luminescence, 24 h | Potency, µM (series often up to 38.3 µM), for inactives: at the top dose activity change, negative = inhibition, actives largely listed as inhibitors | 410,000 compounds, 0.13% hits | AID 624418;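 further: loss of luciferase light is scored as toxicity; on the % scale 0 is the no-effect control and ±100 the full control effect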
#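 1536-well qHTS counterscreen of the MLSMR; 200 cells/uL, 12 h pre-incubation, 23 nL cpd, 24 h at 37 deg C 5% CO2, luciferase detection reagent, 12 min RT, luminescence. Inhibition = undesired.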
# Active calls of the source: *; ? = inconclusive; · = no result shown; ! = not confirmed by another sample; [ ] = another dose, or the depositor's remark. Only some compounds are listed: those with a hit (about 2.8% of all), similar ones and a draw of the others. The call rests on the fitted dose curve; in most records, active means well fitted curve in the direction sought with a large enough effect; inconclusive means small, poorly fitted or top-dose-only effect, or another doubt; inactive means no such curve, though single readings can be large; an effect the other way counts as inactive or inconclusive. Potency means the concentration at half of the fitted maximal effect.
SMILES,BRCA1 expr up,GLP1R ag,Mito fusion act,GLP1R inv ag,HEK293 tox
O=C(O)c1ccccc1Nc1ccc([N+](=O)[O-])cc1,13µM*,1%,3%,?,0%
Cc1cccc(SC2CCN(Cc3nc(CC4CC4)no3)CC2)c1,19%,0%,-1%,-5%[0.307 µM],7%[0.307 µM]
N#CC(c1ccc([N+](=O)[O-])cc1)C(CC(=O)c1ccccc1)c1ccccc1 (centres undefined),-61%,9%,·,11µM*,4%
CN(C(=O)COC(=O)c1ccc(Cl)nc1)c1c(N)n(Cc2ccccc2)c(=O)[nH]c1=O,-3%,-4%,2%,6%,-6%
CC(C)CC1=NN(C(=O)c2ccncc2)C(O)(C(F)(F)F)C1 (centres undefined),13%,-1%,7%,1.1µM*,-23%
COc1ccc2nc(/N=C(\N)NC(=O)C(C)(C)C)nc(C)c2c1,11µM*,0%,2%,17%,16%
COc1ccc(S(=O)(=O)Nc2ccccc2-c2nnn(CC(=O)Nc3ccccc3OC)n2)cc1,-88%,-3%,-18%,?,-34%
CC1=C(C)C(=O)C(CCCCC#CCCCC#CCO)=C(C)C1=O,-16%,30%,18µM*!,-27%,4%
S=C(Nc1ccc(Br)cc1)NC1CCCCC1,10µM*,-5%,?,?,?
COc1ccc(NC(=O)Nc2ncccc2C)cc1,?,4%,-3%,0%,1%
CC(C)C(=O)Nc1cccc(NC(=O)c2cc3ccccc3o2)c1,10µM*,8%,18%,-23%,-19%
CC(=O)Nc1cccc(C(=O)NC2CCCc3c2cnn3-c2ccc(C(C)(C)C)cc2)c1 (centres undefined),-1%,17%,?,?,-3%
CN1CCN(S(=O)(=O)c2ccc(Cc3ccc(S(=O)(=O)N4CCN(C)CC4)cc3)cc2)CC1,-25%,-9%,-6%,5.6µM*,-1%
O=C(Nc1cccc(F)c1)N1CCN(C/C=C/c2ccccc2)CC1,-10%,-3%,-1%,8.9µM*,-15%
CCN(C(=O)c1ccc(C)c(Br)c1)c1ccccc1,-9%,10%,-16%,10µM*,1%
C/C=C1\COC(C(=O)NCc2ccccc2)(C(F)(F)F)C=C1C=C(C)C (centres undefined),15%,8%,·,10µM*,1%
CCOC(=O)c1c(NC(=O)Cc2coc3cc(C)ccc23)sc2c1CCCC2,·,·,·,-23%,29%
O=C(c1ccc(Cl)cc1)c1coc2ccc(O)cc12,4µM*,-1%,6%,?,2%
Oc1c(N=Nc2ccccn2)ccc2ccccc12,-71%,-17%,-7%,?,5µM*
CCc1ccc(C(O)(CNCc2ccccc2)c2ccccc2)cc1 (centres undefined),-25%,-5%,-14%,11µM*,-17%
CC1c2ccccc2SC(CCCN(C)C)c2ccccc21 (centres undefined),-28%,19%,·,11µM*,-29%
CCc1ccc(NC(=O)CSc2nccn2-c2ccc(OC)cc2)cc1,·,·,·,10µM*,-14%
Cc1cccc(N2CCN(C(=O)c3ccc4[nH]c(C)c(C)c4c3)CC2)c1C,-75%,11%,·,2.5µM*,-16%
CC1CC(C)CN(c2ccc(C(=O)NCc3ccc4c(c3)OCO4)cc2[N+](=O)[O-])C1 (centres undefined),-49%,3%,?,11µM*,-17%
CN(C)CCCNc1ncnc2c1c(-c1ccccc1)cn2-c1ccccc1,-36%,11%,-2%,4µM*,?
SMILES,BRCA1 expr up,GLP1R ag,Mito fusion act,GLP1R inv ag,HEK293 tox
COC(=O)c1ccc(/C=C2\SC(=S)N(CCCC(=O)NCCCN3CCOCC3)C2=O)cc1,-35%,-5%,16%,-16%,8.9µM*
CC(=O)c1cccc(NC(=O)C(C)Sc2nnc3ccccn23)c1 (centres undefined),2%,-2%,·,8%,-1%
C=CCOc1cccc(C(=O)N2CCCC(Nc3ccc(F)cc3)C2)c1 (centres undefined),-23%,-1%,·,?,-3%
O=C(Nc1ccc(F)cc1)c1ccc2nc[nH]c2c1,30%,-4%,0%,20%,-15%
CCNc1nc(NCC)n2c(SCc3ccc(F)cc3)nnc2n1,-3%,7%,-2%,10%,-1%
CCCC(c1nnnn1Cc1ccc(F)cc1)N1CCN(C2CCCCC2)CC1 (centres undefined),-16%,-11%,9%,?,-20%
CC(=O)c1ccc(NC(=O)C2CCCO2)cc1 (centres undefined),28%,-6%,-3%,15%,-8%
O=C1NC(=S)NC1=Cc1ccccc1O,9%,1%,·,16%,-12%
Cc1ccc2nc(-c3ccccc3F)c(Nc3ccc(Cl)cc3)n2c1,·,·,·,11µM*,0%
CCOC(=O)c1cccc(NS(=O)(=O)c2c(C)nc3sc(C)cn3c2=O)c1,·,·,·,1%,3%
CCN(C[C@H]1N[C@@](C)(C(=O)OC)[C@H]2C(=O)N(C)C(=O)[C@@H]12)C(=O)Nc1ccc(Cl)cc1,15%,1%,·,5%,3%
O=C(NCCc1ccc(Cl)cc1)c1n[nH]c2ccccc12,79%,0%,17%,?,-14%
CCn1cc(C(=O)N2CCc3ccccc32)c(=O)c2cc(S(=O)(=O)N3CCCCCC3)ccc21,2%,4%,1%,-4%,-33%
Fc1ccccc1-c1ccc(-c2nc3ccc(Cl)cn3c2Nc2ccc(Cl)cc2)o1,13%,·,·,·,·
CC(=O)c1ccc(N2CCN(C(=O)c3ccc(Cn4c(=O)[nH]c5ccccc5c4=O)cc3)CC2)cc1,·,·,·,-4%,0%
O=c1c(Cl)c(N/N=C/c2ccc(Cl)cc2)cnn1-c1ccccc1,-44%,-1%,8.9µM*,?,-22%
CC(C)(C)NC(=O)C(=O)N/N=C/c1ccc(Br)cc1,3%,1%,-2%,-5%,-1%
O=C(CNC(=O)c1ccc([N+](=O)[O-])cc1)c1ccccc1,6.3µM*,-8%,1%,10%,5%
O=c1[nH]cnc2cc(-c3ccccc3)sc12,2.8µM*,8%,12%,0%,4%
O=Nc1c(-c2c(O)[nH]c3cc(Br)ccc23)[nH]c2ccccc12,-61%,-10%,1.8µM*!,?,?

# Bioassay records from PubChem.
